Test systems include NCI-H23 lung; HOP-62 NSCLC; NCI-H460 lung; HOP-92 NSCLC; NCI-H522 lung; A549/ATCC NSCLC; 786-0 renal; COLO 205 colon; NCI-H322M lung; NCI-H226 lung.
Common to all, as to test: NCI-60 one-dose screen, 48 h (100 = growth as untreated, 0 = no growth, -100 = all killed)
Conditions in all cases: 10 µM unless noted

Values joined by “and” are separate entries in the source; they are usually repeats but may differ in a detail not shown here. Equal values may be shown once. The panel holds about 83,000 compounds, 20% with a hit somewhere; the sample as a whole holds those more often.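 Negative percent growth values reflect cell death: -40 means 40% of the cells present at the start died, and -100 means all died.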 Values without a mark were called inactive. Active and inactive are the calls of the source. The calls were made as follows: active = growth percent below 10; inactive = the rest.

Turning to `Nc1ccc(S(=O)(=O)F)cc1`, the growth in the test on NCI-H23 lung is 108%; in the test on HOP-62 NSCLC, 109%; with NCI-H460 lung it was 111%; in the test with HOP-92 NSCLC, 110%; in the test on NCI-H522 lung, 96.1%; in the test with A549/ATCC NSCLC it was 102%. The growth with 786-0 renal was 94.7%; in the test on COLO 205 colon, 112%.

Consider `C=C[Se]CC(=O)/C=C/c1ccccc1`, for which the growth in the test with NCI-H23 lung is 70.1%; in the test with NCI-H322M lung, 6% (active); in the test on HOP-62 NSCLC it was 13%; with NCI-H460 lung, 12.8%; in the test on HOP-92 NSCLC, 104%; in the test with A549/ATCC NSCLC, 32.3%. For the same compound, the growth was 102% with 786-0 renal and 109% in the test on COLO 205 colon.

`COCC1OC2OC3C(COC)OC(OC4C(COC)OC(OC5C(COC)OC(OC6C(COC)OC(OC7C(COC)OC(OC8C(COC)OC(OC1C(O)C2O)C(O)C8O)C(O)C7O)C(O)C6O)C(O)C5O)C(O)C4O)C(O)C3O` (stereo unspecified) (tested in a mixture with another compound): the growth was 102% with NCI-H23 lung; 134% in the test with NCI-H322M lung; 109% with NCI-H460 lung; 109% in the test on NCI-H522 lung; 109% in the test on A549/ATCC NSCLC; 139% in the test with 786-0 renal. The growth in the test with COLO 205 colon was 127%.

Regarding `N#CCCc1ccccc1`, the growth with NCI-H23 lung was 104%; in the test with NCI-H322M lung, 105%; in the test with NCI-H460 lung it was 112%; in the test on NCI-H522 lung it was 95.3%; in the test on 786-0 renal it was 106%; in the test on COLO 205 colon, 109%.

For the compound `CC1(C)N(Nc2ccccc2)C(=O)C2CCCN21` (stereo unspecified), the growth in the test with NCI-H23 lung is 97.2%; in the test on NCI-H322M lung, 87.4%; with HOP-62 NSCLC it was 76.1%; in the test with NCI-H460 lung, 99.8%; in the test with HOP-92 NSCLC, 52.7%; in the test on NCI-H522 lung, 53.2%. Besides, the growth in the test on A549/ATCC NSCLC was 79.4%; in the test on 786-0 renal it was 33.4%; in the test with COLO 205 colon, 104%.

On to `O=S(=O)(c1ccc(O)cc1)c1ccccc1O`, for which the growth was 104% with NCI-H226 lung; 111% in the test with NCI-H322M lung; 101% in the test with HOP-62 NSCLC; 105% in the test on NCI-H460 lung; 100% in the test on HOP-92 NSCLC; 112% with A549/ATCC NSCLC. Moreover, the growth in the test with COLO 205 colon was 112%.

For `N#CCc1ccc(CC#N)cc1`, the growth in the test on NCI-H23 lung is 103%; in the test on NCI-H322M lung, 107%; in the test with NCI-H460 lung, 101%; in the test with HOP-92 NSCLC it was 3.82% (active); with NCI-H522 lung, 91.5%; in the test on A549/ATCC NSCLC, 82.1%. The growth with 786-0 renal is 97.5%; with COLO 205 colon, 111%.

Regarding `Cc1cc(N(CCCl)CCCl)ccc1/C=N\NC(=O)c1cccnc1`, the growth with NCI-H23 lung was 66.1% and 73.8%; in the test on NCI-H322M lung, 108% and 97.9%; in the test on HOP-62 NSCLC, 80.4% and 87.5%; with NCI-H460 lung it was 21.2% and 28.7%; with HOP-92 NSCLC, 88.9% and 94.3%; in the test on NCI-H522 lung it was 82.3% and 105%. Also, the growth in the test on A549/ATCC NSCLC was 73.5% and 82.5%; in the test with 786-0 renal, 81.1% and 84%; with COLO 205 colon, 94.1% and 102%.

`Cc1cc[n+](CCc2ccccc2)cc1`: the growth is 90.5% and 111% in the test on NCI-H23 lung; 96% and 96.5% in the test on NCI-H322M lung; 87.9% and 114% with HOP-62 NSCLC; 110% and 103% with NCI-H460 lung; 94.8% and 85.5% with NCI-H522 lung; 89.7% and 100% in the test with 786-0 renal. Moreover, the growth with COLO 205 colon was 127% and 119%.

As to `c1ccc(CCN2CCCCC2)nc1`, the growth is 103% with NCI-H23 lung; 106% in the test with NCI-H322M lung; 95.6% in the test on HOP-62 NSCLC; 114% in the test with NCI-H460 lung; 91.7% in the test on HOP-92 NSCLC; 101% in the test on NCI-H522 lung. Further, the growth in the test with A549/ATCC NSCLC is 95.7%; in the test with 786-0 renal it was 101%; with COLO 205 colon it was 106%.

Consider `CC(C)c1cccc(C(C)C)c1O`, for which the growth was 97% and 103% in the test with NCI-H23 lung; 99.6% and 93% with NCI-H322M lung; 111% and 110% in the test on HOP-62 NSCLC; 117% and 101% in the test on NCI-H460 lung; 100% in the test with HOP-92 NSCLC; 98% in the test with NCI-H522 lung. Moreover, the growth is 93.1% and 75.5% in the test with A549/ATCC NSCLC; 108% in the test on 786-0 renal; 116% and 111% with COLO 205 colon.

On to `C/C=C(/C)C(=O)O[C@H]1CC[C@@]2(C)[C@@H]3CC[C@H]4[C@]5(O)C[C@H](O)[C@@]6(O)[C@@H](CN7C[C@@H](C)CC[C@H]7[C@@]6(C)O)[C@]5(O)C[C@@]42O[C@@]13O`, for which the growth is 106% with NCI-H23 lung; 97.9% in the test on NCI-H322M lung; 110% in the test on NCI-H460 lung; 94% with A549/ATCC NSCLC; 89.9% in the test on 786-0 renal; 118% in the test with COLO 205 colon.

For the compound `COC(=O)CCP(CCC(=O)OC)c1ccccc1`, the growth in the test with NCI-H23 lung is 102%; in the test on NCI-H322M lung, 107%; in the test on HOP-62 NSCLC, 111%; with NCI-H460 lung, 111%; in the test with HOP-92 NSCLC it was 109%; in the test with NCI-H522 lung, 102%. Moreover, the growth with A549/ATCC NSCLC is 96.8%; with 786-0 renal it was 102%; in the test on COLO 205 colon it was 118%.

For `COc1ccc(/C=C(/C)[N+](=O)[O-])cc1OC`, the growth is 62.2% and 58.1% in the test with NCI-H23 lung; 48% and 94.5% in the test with NCI-H322M lung; 48.3% in the test with HOP-62 NSCLC; 34.2% and 22.9% in the test with NCI-H460 lung; -6.58% (active) and -11.5% (active) in the test with HOP-92 NSCLC; -88.2% (active) and -73.2% (active) in the test on NCI-H522 lung. The growth in the test on A549/ATCC NSCLC is 53.7% and 52.9%; with 786-0 renal, -53.1% (active) and -23.3% (active); with COLO 205 colon it was -69.3% (active) and -76.2% (active).

The values are drawn from PubChem BioAssay (NCI).
